# From PubChem BioAssay AID485297 (National Center for Advancing Translational Sciences (NCATS), 2010)
# The whole screen tested about 320,000 compounds, of which about 9,100 (2.8%) were called active. A call without a number means that no potency is given here. Another 3% or so got no clear call; they are omitted. This excerpt belongs to a sample that is enriched for actives. A number with no mark means an inactive call. The call rests on the fitted dose curve; in most records, active means well fitted activation curve with a large enough effect; inconclusive means small, poorly fitted or top-dose-only effect; inactive means no such curve, though single readings can be large or run the other way.
# Assay: qHTS Assay for Rab9 Promoter Activators; further: nearly all actives have a fitted effect of over 60% in size
# Conditions: Huh7 Rab9 promoter-luciferase reporter, luminescence, 24 h; series mostly up to 9.22 µM
# Method in brief: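 Cell-based reporter: Huh7 stable for Rab9 promoter-driven luciferase, plated in reduced-serum medium with 10% FBS at 1500 cells/well, compound-treated 24 h at 37 °C, luminescence read after 10 min reagent.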
# Potency means the concentration at half of the fitted maximal effect.
Structure (SMILES),Potency,"activation, negative = inhibition"
CCc1ccccc1S(=O)(=O)Cc1ccc(C(=O)NCCc2ccccc2)o1,inactive,
O=C(Nc1ccc2c(c1)OCCO2)C1CCCC1,inactive,
CC(=O)Nc1cccc(-c2csc(Nc3cccc(C)n3)n2)c1,1580 nM (active),
COc1cc(/C=C2\SC(=O)NC2=O)ccc1OCc1ccc(Cl)nc1,,-1.24% [at 1.84 µM]
CC(C)Nc1ccc(-n2nc3ccccc3[n+]2[O-])cc1,501 nM (active),
COc1cc(C(=O)NNC(=O)CN2C(=O)NC3(CCCC3)C2=O)cc(OC)c1OC,inactive,
CC(C)c1ccc(Nc2ncccc2C#N)cc1,3550 nM (active),
Cc1ccc(-n2c(C)cc(C(=O)CSc3nnc4ccccn34)c2C)cc1,398 nM (active),
O=C(O)c1ccc(N/N=C/c2cn(-c3ccccc3)nc2-c2cccs2)cc1,447 nM (active),
Cc1ccc(S(=O)(=O)NCCNC(C)c2ccc(Br)cc2)cc1 (stereo unspecified),inactive,
COC(=O)c1ccc(CSc2ccc(S(=O)(=O)N3CCCCC3)cn2)cc1,inactive,
N#Cc1ccccc1NC(=O)c1cccc(COc2ccc(Cl)cc2Cl)c1,447 nM (active),
O=C(COC(=O)c1ccccn1)NNC(=O)c1ccc([N+](=O)[O-])cc1,inactive,
CCN(CC)C(CNC(=O)CSc1nnnn1-c1cccc(F)c1)c1ccco1 (stereo unspecified),inactive,
O=C(NCCCc1ccccc1)c1cc(COc2c(F)cccc2F)on1,inactive,
Cc1ccc(CN2CC(C(=O)N3CCN(S(=O)(=O)c4ccccc4)CC3)CC2=O)cc1 (stereo unspecified),inactive,
Cc1csc(=O)n1CCC(=O)OCC(=O)NNC(=O)c1ccc(Br)cc1,inactive,
Cc1csc(NC(=O)CSc2nc(=O)n(CCCN(C)C)c3c2CCC3)n1,inactive,
O=C(/C=C/c1ccco1)Nc1ccc(Oc2ccccc2)cc1,3980 nM (active),
CCCC(=O)Nc1nc2ccc(NC(=O)c3c(F)c(F)c(OC)c(F)c3F)cc2s1,inactive,
COc1ccc(/C=N/Nc2nc(-c3ccc(C)cc3)c(C#N)c(=O)[nH]2)cc1,inactive,
CCCNC(=O)c1ccc(Cl)c(Cl)c1,inactive,
CC(C(=O)Nc1ccc(S(=O)(=O)N2CCCC2)cc1)N(C)Cc1ccc(F)cc1 (stereo unspecified),inactive,
Cc1ccc(C)c(NC(=O)c2ccc3nccnc3c2)c1,inactive,
COc1ccccc1N1CCN(/N=C/c2ccc(O)cc2O)CC1,3160 nM (active),
Clc1cccc(N=C2NN=C(c3ccc4c(c3)OCCO4)CS2)c1,3550 nM (active),

Structure (SMILES),Potency,"activation, negative = inhibition"
Cc1ccc(SCCC(=O)NC(C(C)C)C(C)C)cc1,inactive,
CCN(c1ccccc1)S(=O)(=O)c1cc(C(=O)NCc2ccccn2)ccc1C,inactive,
CCn1c(=N)n(CC(=O)c2cccc(OC)c2)c2ccccc21,3160 nM (active),
O=C(Nc1ccc(S(=O)(=O)N2CCCCC2)cc1)C1CCN(C(=O)c2ccc(F)cc2)CC1,inactive,
Cc1noc(C)c1/C=N/Nc1ccc2ccccc2n1,708 nM (active),
CCCCN(CC(=O)Nc1cccc(S(=O)(=O)N2CCCC2)c1)Cc1nc2ccccc2c(=O)[nH]1,inactive,
COc1ccccc1OCC(=O)OCc1cc(-c2ccco2)on1,inactive,
N/C(=N\OC(=O)c1cc(-c2ccccc2)nc2ccccc12)c1ccncc1,inactive,
CC(=O)Nc1ccc(S(=O)(=O)Nc2cccc(NC(=O)C(C)(C)C)c2)cc1,inactive,
COc1ccc2cc(C3=CC(=O)C[C@H](c4ccc5c(c4)OCO5)C3)ccc2c1,inactive,
O=S(=O)(c1ccc(SCc2ccccc2)nc1)N1CCCCCC1,inactive,
NNC(=O)c1cccc(COCC(F)(F)C(F)F)c1,inactive,
CC(C)COC(=O)c1ccc(NC(=O)C2C3C=CC(C3)C2C(=O)O)cc1 (stereo unspecified),2240 nM (active),
O=C(Oc1cccc(NC2=NS(=O)(=O)c3ccccc32)c1)c1ccncc1,inactive,
COc1ccc(-n2c(-c3ccc(OC)c(OC)c3)n[nH]c2=S)cc1,inactive,
O=C(c1ccco1)N1CCN(C(=O)c2cc(-c3ccccc3F)no2)CC1,inactive,
CCn1nc(C(=O)OCC(=O)N2c3ccccc3CC2C)c2ccccc2c1=O (stereo unspecified),inactive,
COc1ccc(Cl)cc1NC(=O)CN(C)C(=O)c1ccc2n[nH]nc2c1,inactive,
CCOC(=O)c1sc(NC(=O)c2cc(S(=O)(=O)N3CCOCC3)ccc2C)nc1C,inactive,
O=C(COC(=O)c1ncc(Cl)c(Cl)c1Cl)NCc1ccccc1,inactive,
O=C(Nc1nnc(-c2ccc(F)cc2)s1)c1c(F)cccc1Cl,inactive,
CN(CC(=O)NC(=O)Nc1ccccc1F)Cc1ccccc1,inactive,
CCOC(=O)C1CCCN(C(=O)c2ccc(C)c(S(=O)(=O)N3CCCCC3)c2)C1 (stereo unspecified),inactive,
CC(=O)Nc1cccc(C(=O)OCC(=O)NCc2cc(C)c(O)c(C)c2)c1,inactive,
COc1ccccc1OCCNC(=O)C(CCSC)NC(=O)COc1ccccc1 (stereo unspecified),inactive,
